In all, about 31,000 sequences went through this assay and about 1,400 (4.5%) were called active.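 Rule for the calls: active = median seed-adjusted z-score above 1 or below -1; inactive = the rest.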 The entries come from a sample that favours actives as a whole.
Assay: Novel Modifiers of Survival Motor Neuron (SMN) Protein: Gene Identification via Genome-wide siRNA Screen;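 note: luminescence tracks full-length SMN protein made from the SMN2 reporter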
Conditions: HEK293T SMN2-luciferase reporter, siRNA knockdown, 72 h; actives lie on both sides
Procedure, shortened: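 Genome-wide siRNA screen (10418 genes, 3 siRNAs each, 1 pmol per well) by reverse transfection in HEK293T cells stably carrying an SMN2-luciferase reporter; luminescence after 72 hours, normalized to negative-control siRNA, log10-transformed, MAD-scored.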

Row | Sequence | median seed-adjusted z-score
1 | GACCUUACCUCAGACUAGATT against EXOG | 0.746 (inactive)
2 | GGUUGCUAUCAAUACCCUUTT against SLC22A18 | -0.654 (inactive)
3 | GCAUGGUAUUGGAAUAACUTT against CHEK1 | -5.1 (active)
4 | GAGUGGAAGUUAUCUGUCATT against WBSCR22 | -0.21 (inactive)
5 | CCAGAAGCGAAUCACCACATT against POLR2F | -3.52 (active)
6 | CGAGAGUUACUUACAAGAATT against RAN | -3.09 (active)
7 | GAAUGCAAGAUUUUCGAUUTT against USH2A | 0.0673 (inactive)
8 | UCGUGGACCUGGUCUGUUATT against OGDHL | -0.0878 (inactive)
9 | GAAAGGCUUUGACCAAUCUTT against ZNF319 | 0.256 (inactive)
10 | UGCUCUCUGUUGCAUUGAATT against IAPP | -0.157 (inactive)
11 | CAAGACUGCUGAUGAGUUUTT against HSD17B3 | 0.734 (inactive)
12 | GCAAAUGUCAGAGAUUGAATT against SFXN5 | 0 (inactive)
13 | CCAACCUUCUGAAUACGUUTT against GPR126 | -0.243 (inactive)
14 | GUUUCACCAUCGUUCGUGATT against PROKR2 | 0.328 (inactive)
15 | GGAAGAGUCAUACAUCAAUTT against DDX55 | 0.507 (inactive)
16 | GAUACGAAAUGGUGUUAAATT against POLG2 | 0 (inactive)
17 | CAGUUAAAGGUCAAGAUAATT against PI3 | 0.493 (inactive)
18 | CGGUGACUCUUUAUGCACATT against PMPCB | 0.507 (inactive)
19 | GCAGAAUUCUCCUACCAAATT against ENTPD3 | -0.28 (inactive)
20 | GAAAGAUGUUGGGAAUAAATT against ST6GAL2 | 0.054 (inactive)
21 | GCGUUGACCAAGACUCAUATT against TP53BP2 | 0.157 (inactive)
22 | AGUGCAAAAACGUGCUGAATT against AURKAIP1 | 0.067 (inactive)

Row | Sequence | median seed-adjusted z-score
23 | GGAUUGAAGAUACUACAAATT against THOC1 | -3.04 (active)
24 | GAGUCACAAUCGCAUGAAATT against FKBP9 | 0.359 (inactive)
25 | CAUCCAUUAUGACCUGCUATT against ACO2 | -1.57 (active)
26 | GCAUUAGAAACUUACAAGATT against TROVE2 | 0.399 (inactive)
27 | GCAACUCAAAGGUGAUAAATT against CCNK | -0.717 (inactive)
28 | GGCUUUGAGCAUAAGAUCATT against MAP3K10 | 0.201 (inactive)
29 | GAAUGUGCUAUGAAGCUUUTT against SPRR1B | -0.721 (inactive)
30 | GCUACAUCGAGGACCUUAATT against SERPINB1 | 0.734 (inactive)
31 | CUCUUCACGUCUGACCUGATT against HTR6 | -0.463 (inactive)
32 | CCAAUAUUGUGGAUCCUUUTT against HTR4 | 0.444 (inactive)
33 | CAGGUGAUGUGAUAUCAUATT against VGLL2 | -0.0234 (inactive)
34 | GAUGAUCAGCUAUGAAAAATT against ZNF780A | 0.298 (inactive)
35 | GGAGGAGCCUAAGAUGUCATT against ZNF442 | 1.06 (active)
36 | GAGAUAUUUGAGUCGUUAATT against GBP7 | 0 (inactive)
37 | AGGCUGCGUUUGGACCAGATT against PAPLN | -0.186 (inactive)
38 | ACAGCGAGGUCAAAAGAAATT against HSD11B1 | -0.174 (inactive)
39 | GCAUCUACGUGGGUAACUUTT against SFRS1 | -1.66 (active)
40 | AAGGGAAAGUGUACUGGUATT against MMP23B | 0.288 (inactive)
41 | AGAUUGUCCUCAACUUCAATT against NRP2 | 0.477 (inactive)
42 | GGCAGAUAACUGAACGAGATT against HECW2 | 0.38 (inactive)
43 | CAACGACAGCAGUCCCAUUTT against EGR1 | 0.0836 (inactive)
44 | CUGCCUACGUGAACUGGAUTT against TPSG1 | 0 (inactive)

Row | Sequence | median seed-adjusted z-score
45 | CAUAGACUCUUACACCACATT against SC4MOL | -0.0194 (inactive)
46 | GGUCACGGAUUGCUUUUUATT against DUS1L | 0.0698 (inactive)
47 | CUGAGACCCUGUUGACUGATT against PGS1 | 1.36 (active)
48 | GCUCGAUCCCUGCAGAUUATT against LCOR | -0.0435 (inactive)
49 | CUACCGUGCAAGUUCAUUATT against CD3D | -0.403 (inactive)
50 | GAGUCCUAUUACCAGCUCATT against SRM | 0 (inactive)
51 | GGAAUUUCAUGUUCGGAAUTT against PAFAH2 | 0.0216 (inactive)
52 | UGAAGAACCUGGACGCCAATT against CCL24 | 0 (inactive)
53 | AGAGGUCUUCGACAAUAAATT against CD9 | -1.02 (active)
54 | GGCUGUACAUAGUCCUUUUTT against SNRPB | -3.17 (active)
55 | GGACAACCAUCUUCAAAGATT against ZKSCAN5 | -0.229 (inactive)
56 | GUCCAAAUACAGUCUCUUATT against MAP3K14 | -0.0609 (inactive)
57 | CCCAGUUCCUGCUAUCUCATT against POU2F3 | -1.53 (active)
58 | GGAUGACUACAGGCAAGAATT against GPA33 | 0.138 (inactive)
59 | GUGCAUAAGUGUUAGGGAATT against SLC17A2 | 0.141 (inactive)
60 | UACAUAUGCUGGACAGAAATT against SSU72 | -1.64 (active)
61 | GGCUGUUUGUGAUGGAUAATT against GALNT2 | 0.0798 (inactive)
62 | ACACCUACAUGAUGACGCATT against EVX2 | 0.181 (inactive)
63 | GGAGAUUCACGAGCUGCGATT against EGFL8 | 0.365 (inactive)
64 | GGCUGUAUCACAUCGGUUATT against CCR2 | -0.00107 (inactive)
65 | CGAGAGCUCCAGAUCAUGATT against GSK3B | -0.952 (inactive)
66 | GGAUUUCGAUUGCAUCAUUTT against LGI1 | -0.19 (inactive)

Row | Sequence | median seed-adjusted z-score
67 | CCCAAUCAGUAAGAACCAATT against CEACAM1 | -0.211 (inactive)
68 | AAGUCGGAAUAGAAUGGAATT against COX7B | -1.16 (active)
69 | GACUUUCACAGUUCACCGATT against KCTD3 | 0.603 (inactive)
70 | CCACUUUACCCACUACCCATT against ISX | 1.99 (active)
71 | AGGAGACUCUUUGCUACAATT against MRGPRX1 | -0.188 (inactive)
72 | CAUGUCACCUGCAAAAUUATT against THEM2 | 0.449 (inactive)
73 | CGCAGGUUCUACCAGAUGATT against HS3ST6 | 0 (inactive)
74 | CAGUGUAAUUAGGCAACUATT against MYO3A | 0.0776 (inactive)
75 | AGAAUGUGCGGCUUAUUGATT against CCDC88B | -0.153 (inactive)
76 | GCAGCACGAAGGAUACUGATT against ABCA4 | -1.09 (active)
77 | AGCUCACGCUGUGCAUGUGTT against TREX2 | -0.918 (inactive)
78 | GGUUUGAGCUUACUCUUCATT against ACCN5 | 0.227 (inactive)
79 | GCAGGGUCAUUACGACUCATT against PAX9 | -1.16 (active)
80 | CCAGUACACUUUUGUCUGATT against CDC5L | -0.628 (inactive)
81 | GGGUCAUCCGAGAUUCUCATT against DLG5 | 0.467 (inactive)
82 | GCAUAUUCCGGUGAUAACUTT against RAB6C | -1.08 (active)
83 | GCAAGGUCGUCAACCGCAATT against SAPS1 | 1.16 (active)
84 | GGAGCAGUCACUUACAGAATT against PINK1 | 0.192 (inactive)
85 | GCAGAUAUCUGAUAGCCCUTT against PPA2 | -0.497 (inactive)
86 | GGCGGCAAGACGUAAGGAATT against SEMA3B | 0.000251 (inactive)
87 | GUUACGACCUGGAAGAUUATT against SPATA5L1 | 0.252 (inactive)
88 | CGACUGGAUGUAUAAGCAUTT against TGIF2LX | -0.568 (inactive)

Row | Sequence | median seed-adjusted z-score
89 | GGAUCGCUGUCUCUAACUUTT against RRM1 | -5.51 (active)
90 | CCAUAUUCCUCAUGCAUGUTT against FCRL5 | -0.138 (inactive)
91 | CCUCAGAGCUCAAUCAUCUTT against CD5 | 0.0416 (inactive)
92 | GACUCGUUGUUGGUCUAAATT against MAP3K7 | -0.23 (inactive)
93 | GGAUCUUCCUUAUUACUCUTT against UBE4A | -0.285 (inactive)
94 | CCGAGUAGCUGAAAUUGUUTT against BCL2L14 | -0.859 (inactive)
95 | GAAAGGAUCAGUGUCGAUATT against OCRL | -0.545 (inactive)
96 | CUUCAAAGGUGACAAGUAUTT against MMP24 | -1.28 (active)
97 | CCACAUUUGUGACGCAAAATT against TPSAB1 | 0.197 (inactive)
98 | AAUCGAUCCUCAAUCCUUATT against ZNF676 | -0.499 (inactive)
99 | UCCACUGACUCGUAAAGUUTT against PROK2 | -0.00826 (inactive)
100 | GGGAAGCCGCCUAUACCAATT against TK1 | -0.0562 (inactive)
101 | GGUGGAUGCUCAAUCCAGATT against FOXO1 | 0.0591 (inactive)
102 | GAGAAGGCCUAUUCAGACATT against ZBTB7C | 0.447 (inactive)
103 | GAUCUACACUUGGAUGGAUTT against SAP18 | 2.14 (active)
104 | CAGAUUACGUGGAACAGGATT against EFTUD2 | -1.25 (active)
105 | GAAGUGUUAUGUAAGGAGATT against EPHX2 | 0 (inactive)
106 | GAAAUGGACCAGACACUAATT against POU2F2 | 0.163 (inactive)
107 | GCACAGGUCUAAUUCGUCUTT against GRIK1 | -0.31 (inactive)
108 | GGAACAUUCCUGUGCAACATT against MTMR3 | 0.281 (inactive)
